Test results taken from PubChem BioAssay (Tox21).
“And” between values parts separate entries of the source, which are not always exact repeats. Identical values can stand only once. Inconclusive results are not listed. Some compounds were tested as several samples or in several runs, with calls that do not always agree. The source made the active and inactive calls. Unless noted, calls come from the whole dose curve; as a rule, active = well fitted curve in the direction sought with a large enough effect in the repeat runs; inconclusive = weak or mixed curves; inactive = no such curve, though single readings can be large; an effect the other way counts as inactive or inconclusive.

Key:
[1] = qHTS assay to identify small molecule agonists of H2AX (AID 1224845; active = well fitted activation curve with a large enough effect in the signal ratio in the repeat runs, not every such curve was filed as active; the % refers to the signal ratio)
Method in brief: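 Phospho-H2AX Ser139 measured by HTRF (ex 320 nm; em 665 and 620 nm) after 24 hr antibody incubation. Compounds, 15 concentrations, 0.76% DMSO, were applied to CHO-K1 cells for 3hr at 37C before lysis.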

[2] = qHTS assay to identify small molecule agonists of the hypoxia (HIF-1) signaling pathway (AID 1224846; active = well fitted activation curve with a large enough effect in the signal ratio in the repeat runs, not every such curve was filed as active; the % refers to the signal ratio)
Method in brief: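 ME-180 HRE-bla reporter cells; compounds in DMSO, 17 h at 37C; read-out beta-lactamase via CCF4-AM FRET.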

[3] = qHTS assay to identify small molecule agonists of H2AX - cell viability counter screen (AID 1224847; calls by dose curve;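 note: wild-type CHO-K1 cells; top concentration of the series differs between compounds; nearly all actives have a fitted effect of over 30% in size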)
Method in brief: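 Counter-screen for viability: CellTiter-Glo ATP luminescence read after 3 h compound treatment (15-point titration, 0.76% DMSO final) of CHO-K1 cells at 37C, with 30 min room-temperature reagent incubation.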

[4] = qHTS assay to identify small molecule antagonists of the estrogen related receptor (ERR) signaling pathway from Tox21 library (AID 1224848); note: nearly all actives have a fitted effect of over 50% in size
Method in brief: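 Luciferase luminescence (ONE-Glo, 30 min room temperature) was the read-out. Cells of the NTP-supplied ERR line, 2,000 per well, were given 6 h at 37 C before compound addition in DMSO and 18 h exposure at 37 C.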

[5] = qHTS assay to identify small molecule agonists of the estrogen related receptor (ERR) signaling pathway from Tox21 library (AID 1224849; calls by dose curve; note: nearly all actives have a fitted effect of over 15% in size); conditions: ERR reporter cell line, ONE-Glo luciferase, 18 h
Method in brief: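 Luciferase activity in ERR pathway reporter cells served as the agonist readout; exposure lasted 18 h at 37 C, with ONE-Glo detection after 30 min at room temperature.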

[6] = qHTS RealTime-Glo MT Cell Viability Assay in HepG2 cells - 24 hour (AID 1224867); note: nearly all actives have a fitted effect of over 50% in size
Method in brief: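 Viability was tracked continuously by NanoLuc luminescence from prosubstrate reduced by living HepG2 cells, at successive time points over 40 h of compound exposure. Cells with reagent were preincubated 5 h at 37 °C before compound addition.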

[7] = qHTS RealTime-Glo MT Cell Viability Assay in HEK293 cells - 32 hour (AID 1224868); note: top concentration of the series differs between compounds; nearly all actives have a fitted effect of over 50% in size
Method in brief: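 Viability tracked continuously by luminescence as live cells reduce a prosubstrate for NanoLuc; HEK293 cells preincubated 5 h, compound-treated at 37 C, and read at 0, 8, 16, 24, 32 and 40 h.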

[8] = A CellTox Green Cytotoxicity Assay to monitor cytotoxicity in HEK293 cells - 0 hour (AID 1224869); note: nearly all actives have a fitted effect of over 50% in size
Method in brief: (§1)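 Real-time, in one plate: 600 HEK293 cells/well with dead-cell DNA dye, pinned compound after 5 h, 37 C incubation over 40 h; viable cells give no appreciable fluorescence.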

[9] = qHTS RealTime-Glo MT Cell Viability Assay in HepG2 cells - 40 hour (AID 1224870); note: nearly all actives have a fitted effect of over 50% in size
Method in brief: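 Real-time viability: cells seeded at 600 per well together with NanoLuc and cell-permeant prosubstrate, compounds added after 5 h incubation. Luminescence tracked at 0, 8, 16, 24, 32 and 40 h of exposure.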

[10] = A CellTox Green Cytotoxicity Assay to monitor cytotoxicity in HEK293 cells - 40 hour (AID 1224871); note: nearly all actives have a fitted effect of over 45% in size
Method in brief: as §1
% is set by controls: 0 for no effect and ±100 for the full control effect.

COCC(C)O (centres undefined)
inactive: Potency [1] | outcome [2] | Potency [3] | Potency [4] | activity change, positive = activation ([5]; at 92.4 µM (top of the series)) -0.602% and 6.16% | Potency [6] | Potency [7] | Potency [8] | Potency [9] | Potency [10]

CN(CCOc1ccc(CC2SC(=O)NC2=O)cc1)c1ccccn1 (centres undefined)
inactive: Potency [1] | outcome [2] | Potency [3] | Potency [6] | Potency [7] | Potency [9] | Potency [10]

Clc1cc(Cl)c(Cl)cc1Cl
inactive: Potency [1] | outcome [2] | Potency [3] | Potency [4] | activity change, positive = activation ([5]; at 92.4 µM (top of the series)) 6.69% and 12.5% | Potency [6] | Potency [7] | Potency [8] | Potency [9] | Potency [10]

O=S(=O)(O)CCS
inactive: Potency [1] | outcome [2] | Potency [3] | Potency [4] | activity change, positive = activation ([5]; at 42.5 µM (top of the series)) -0.0445% | activity change, positive = activation ([5]; at 92.4 µM (top of the series)) -7.56% | Potency [7] | Potency [9] | Potency [10]

CCCCC(CC)COC(=O)/C=C\C(=O)OCC(CC)CCCC (centres undefined)
inactive: Potency [1] | outcome [2] | Potency [3] | Potency [4] | activity change, positive = activation ([5]; at 92.4 µM (top of the series)) -6.56% and 3.66% | Potency [7] | Potency [8] | Potency [9] | Potency [10]

CCCCNC(N)=O
inactive: Potency [1] | outcome [2] | Potency [3] | Potency [4] | activity change, positive = activation ([5]; at 92.4 µM (top of the series)) 7.41% and 4.54% | Potency [6] | Potency [7] | Potency [8] | Potency [9] | Potency [10]

CN(C)c1cccc(O)c1
inactive: Potency [1] | outcome [2] | Potency [3] | Potency [6] | Potency [7] | Potency [9] | Potency [10]

CCCCCCCCCCC=CC1CC(=O)OC1=O (centres undefined)
inactive: Potency [1] | outcome [2] | Potency [3] | Potency [6] | Potency [7] | Potency [9] | Potency [10]

O=[N+]([O-])c1cccc(Cl)c1
inactive: Potency [1] | outcome [2] | Potency [3] | Potency [4] | activity change, positive = activation ([5]; at 92.4 µM (top of the series)) 8.37% and -4.75% | Potency [6] | Potency [7] | Potency [8] | Potency [9] | Potency [10]

OCCOCCOCCOCCO
inactive: Potency [1] | outcome [2] | Potency [3] | Potency [6] | Potency [7] | Potency [8] | Potency [9] | Potency [10]

c1ccc2[nH]cnc2c1
inactive: Potency [1] | outcome [2] | Potency [3] | Potency [6] | Potency [7] | Potency [8] | Potency [9] | Potency [10]

Oc1ccc2ccccc2c1
inactive: Potency [1] | outcome [2] | Potency [3] | Potency [6] | Potency [7] | Potency [9] | Potency [10]

CC1COc2ccccc2N1C(=O)C(Cl)Cl (centres undefined)
inactive: Potency [1] | outcome [2] | Potency [3] | Potency [6] | Potency [7] | Potency [8] | Potency [9] | Potency [10]

OC1CCCC1
inactive: Potency [1] | outcome [2] | Potency [3] | Potency [4] | activity change, positive = activation ([5]; at 92.4 µM (top of the series)) 4.85% and 0.946% | Potency [7] | Potency [8] | Potency [9] | Potency [10]

OCC1CCCO1 (centres undefined)
inactive: Potency [1] | outcome [2] | Potency [3] | Potency [6] | Potency [7] | Potency [9] | Potency [10]

CC(C)(CO)COC(=O)C(C)(C)CO
inactive: Potency [1] | outcome [2] | Potency [3] | Potency [4] | activity change, positive = activation ([5]; at 92.4 µM (top of the series)) 2.22% and 0.644% | Potency [7] | Potency [8] | Potency [9] | Potency [10]

CCCCCC/C=C/CCCCCCCC(=O)O
inactive: Potency [1] | outcome [2] | Potency [3] | Potency [6] | Potency [7] | Potency [8] | Potency [9] | Potency [10]

CCCCCCC(C)(C)S
inactive: Potency [1] | outcome [2] | Potency [3] | Potency [6] | Potency [7] | Potency [8] | Potency [9] | Potency [10]

NS(=O)(=O)c1cc2c(cc1Cl)NC=NS2(=O)=O
inactive: Potency [1] | outcome [2] | Potency [3] | Potency [6] | Potency [7] | Potency [8] | Potency [9] | Potency [10]

CC1(C)O[C@@H]2C[C@H]3[C@@H]4C[C@H](F)C5=CC(=O)CC[C@]5(C)[C@H]4[C@@H](O)C[C@]3(C)[C@]2(C(=O)CO)O1
inactive: Potency [1] | outcome [2] | Potency [3] | Potency [4] | activity change, positive = activation ([5]; at 42.5 µM (top of the series)) -3.03% | activity change, positive = activation ([5]; at 92.4 µM (top of the series)) -6.71% | Potency [7] | Potency [9] | Potency [10]

COC(=O)c1ccccc1O
inactive: Potency [1] | outcome [2] | Potency [3] | Potency [4] | Potency [6] | Potency [7] | Potency [8] | Potency [9] | Potency [10]
19.3% (active) and 7.16% (inactive): activity change, positive = activation ([5]; at 92.4 µM (top of the series))

c1ccc2ccccc2c1
inactive: Potency [1] | outcome [2] | Potency [3] | Potency [4] | activity change, positive = activation ([5]; at 92.4 µM (top of the series)) 7.43% and 7.09% | Potency [6] | Potency [7] | Potency [9] | Potency [10]

Cc1ccc(C)c(C)c1
inactive: Potency [1] | outcome [2] | Potency [3] | Potency [7] | Potency [8] | Potency [9] | Potency [10]
